The text below walks through data of paper PMC7819943, “Rice protein-binding microarrays: a tool to detect cis-acting elements near promoter regions in rice”.

Whole data set: some 39,000 sequences, median “fluorescence intensity (a.u.)” near 4,300, cut for the highest 2% near 39,000. For the sample, the highest values were picked, then their nearest neighbours and some sequences at random.

This experiment deals with T1, OsSMF1 (Oryza sativa, UniProt Q6ZLB0 1-436).
T1 sequence: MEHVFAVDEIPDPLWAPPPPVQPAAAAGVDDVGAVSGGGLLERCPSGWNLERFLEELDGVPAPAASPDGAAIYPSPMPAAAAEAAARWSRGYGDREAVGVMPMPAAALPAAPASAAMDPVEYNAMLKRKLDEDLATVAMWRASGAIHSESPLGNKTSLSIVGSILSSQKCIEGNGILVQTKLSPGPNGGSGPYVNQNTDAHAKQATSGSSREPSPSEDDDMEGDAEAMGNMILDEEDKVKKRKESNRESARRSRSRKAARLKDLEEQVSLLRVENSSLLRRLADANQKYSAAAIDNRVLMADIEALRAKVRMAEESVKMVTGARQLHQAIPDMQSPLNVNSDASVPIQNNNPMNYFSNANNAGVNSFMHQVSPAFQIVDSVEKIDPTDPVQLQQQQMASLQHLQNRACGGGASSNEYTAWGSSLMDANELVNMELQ
Kind of experiment: protein-binding microarray (RPBM); PBS, 2% BSA, 51.3 ng/ul salmon testes DNA, 50 uM zinc acetate, 200 nM TF, 25 C, 1 h; high values mean tight binding. As to conditions: protein: recombinant; tags: N-terminal polyhistidine and DsRed monomer fusion (pET32a); chain copies: 2; label: CyDye5-dUTP incorporated in the synthesized complementary strand; 3' TTTTT single-stranded linker to array surface; dsDNA, one strand shown. In outline:
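Transcription factors were made in E. coli BL21-CodonPlus as N-terminal fusions to a polyhistidine tag and DsRed, then purified on Ni–NTA. After primer extension with Cy5-dUTP and blocking with 2% BSA, a custom Agilent array was exposed for 1 h at 25 °C to 200 nM protein in PBS, 2% BSA, salmon testes DNA and 50 µM zinc acetate. Washed arrays were scanned on an Axon 4000B, and the binding signal is per-feature fluorescence intensity in arbitrary units.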
As for “TGGGAGCGCTGGGGCTGGCCATCTCTCCTTGCCTGCTGTGCGGAGTCACCTAGTGCAG”, the binding signal is 29400 fluorescence intensity (a.u.). For “TTGCGACGGCCATCCTCCGCGCGCGTGACACCAACGCCACCGGAGTCACCTAGTGCAG” the value was 4880 fluorescence intensity (a.u.). With “GGGCCAAAACAAAGCCAGCGTGCAACCCTCGACAAAGCACCGGAGTCACCTAGTGCAG”, the binding signal is 4110 fluorescence intensity (a.u.).

As to “AGAGAATTATGGAGAGGGGAGGGGAGGGGCAGCAAAAGAGCGGAGTCACCTAGTGCAG”, the binding signal is 4210 fluorescence intensity (a.u.).

As for “CCTGCATGCGTGGCTGCGCTCACTGTCGTTATTTGCTTTACGGAGTCACCTAGTGCAG”, the binding signal is 5080 fluorescence intensity (a.u.).

Turning to “CGCTGTGTATATATGTGCAGGTCCATCCATGAGAGGTTGACGGAGTCACCTAGTGCAG”, the binding signal was 34900 fluorescence intensity (a.u.).

As for “GCAAGCAAAGAAAGTTGTCATCATCCCAATCCTCCTCCGCCGGAGTCACCTAGTGCAG”, the binding signal was 4050 fluorescence intensity (a.u.). Take “AGTTAATGGAGGAGCCACCGCCACGTAAGTGCCACGTAGGCGGAGTCACCTAGTGCAG”: the binding signal is 56200 fluorescence intensity (a.u.). The value for “AATGACAGGACAACGAGGACACCGTGGATATTAAAGACCCCGGAGTCACCTAGTGCAG” was 4140 fluorescence intensity (a.u.); that for “TTTTCGGATCAAATTGCCACGTAAGCGCCACGTCAGATGACGGAGTCACCTAGTGCAG” was 16000 fluorescence intensity (a.u.). For “CCTTTTCCGCTTTAAAACACCACACAGTGACACACACACCCGGAGTCACCTAGTGCAG” the value was 5500 fluorescence intensity (a.u.). For “TTATGATGTAATTAGGCTCAAAAGATTCGTCTCGCAATTTCGGAGTCACCTAGTGCAG” the value was 44200 fluorescence intensity (a.u.); for “TATGGAGTTTACTATTCTCCTGATTATTACAAAATTTATACGGAGTCACCTAGTGCAG”, 30000 fluorescence intensity (a.u.).

For the sequence “GAGGAGTGGGAGGAAAATGAGTGGTGGGGAAAGGATAGGGCGGAGTCACCTAGTGCAG”, the binding signal is 4150 fluorescence intensity (a.u.). For “ATTTTATTGGGATCAAATTACCACGTAGGCGCCACGTCAACGGAGTCACCTAGTGCAG” the value was 20900 fluorescence intensity (a.u.); for “GTCCGTCGCGCGTCACCGCGTGCCTCGCCACGCCCACGCCCGGAGTCACCTAGTGCAG”, 5090 fluorescence intensity (a.u.).

Take “TTCGAGCAACTCTACCTGGATCCAGACCAACCCCAGTAGACGGAGTCACCTAGTGCAG”: the binding signal is 50400 fluorescence intensity (a.u.). The value for “ATGTGATGCATGATGATTAGATATGCTTGCATGTTAATTTCGGAGTCACCTAGTGCAG” was 3160 fluorescence intensity (a.u.). As for “ATAAAGAATATGTAGAATTGGAACTATGCTAAGAGAAGAGCGGAGTCACCTAGTGCAG”, the binding signal was 3280 fluorescence intensity (a.u.). The value for “GGATCCCATTAACACGTGTCACCGTGGCATGCCACGTCATCGGAGTCACCTAGTGCAG” was 51400 fluorescence intensity (a.u.).

As for “GCTAGCTAAGAGCGAGCTTCATTAACATACGAGACAGAGACGGAGTCACCTAGTGCAG”, the binding signal was 4530 fluorescence intensity (a.u.).

As for “TGGTGCGCTCGTTAAGCCAGCTCGGTTTATGTTAGATCATCGGAGTCACCTAGTGCAG”, the binding signal is 3210 fluorescence intensity (a.u.). The value for “CTCGAGAGTTATTTATTATTTATATTTCCAAAGGTTTGACCGGAGTCACCTAGTGCAG” was 25900 fluorescence intensity (a.u.); that for “TTAGCTAGACTACAGCTCTAGTAGAGCTGTAGAGGTAGAGCGGAGTCACCTAGTGCAG” was 44000 fluorescence intensity (a.u.). For “GGCGGCGGGTGGAGGGACGCCCGCTGAATCCGCCACCGGTCGGAGTCACCTAGTGCAG” the value was 3170 fluorescence intensity (a.u.); for “GCGCCACCTATAAAACGCCCGCGCGCCCCGCGCCGCCTCCCGGAGTCACCTAGTGCAG”, 40300 fluorescence intensity (a.u.). For “TAAGCGCCACATCAGTGCCACGTCGGATGAAGACCGAGTCCGGAGTCACCTAGTGCAG”, the binding signal was 25000 fluorescence intensity (a.u.). For “CCTTCCAACATGTTTATTATGCATGAGATGTGTGCAACGACGGAGTCACCTAGTGCAG” the value was 3360 fluorescence intensity (a.u.); for “AGCTCAGCTGTCACGGTGTCACCTGTCAGCGCCCACAACTCGGAGTCACCTAGTGCAG”, 6140 fluorescence intensity (a.u.). For “TAGATCAATGATGTTGCATGCAACTCACGCGACACATGGTCGGAGTCACCTAGTGCAG” the value was 40000 fluorescence intensity (a.u.); for “TATAATTGCTACGTAAGCGCCACGTCAATGCCATGTCAGACGGAGTCACCTAGTGCAG”, 15700 fluorescence intensity (a.u.); for “CTCCACACAGACACACATCCCACCCCACCCACATACACACCGGAGTCACCTAGTGCAG”, 3610 fluorescence intensity (a.u.). The value for “AAACATAACAATATTTTCAACATAAAACAAATAATGTTATCGGAGTCACCTAGTGCAG” was 3530 fluorescence intensity (a.u.); that for “GCGCAGGCAACCACCCCACCCTTCTTCTCGAAACCTCTTCCGGAGTCACCTAGTGCAG” was 3290 fluorescence intensity (a.u.). As for “TTCTGATTAGGCTGCCACATTGGCGGCACGTGTGATAGCTCGGAGTCACCTAGTGCAG”, the binding signal was 45900 fluorescence intensity (a.u.). “GGCCAGCCGTGTAGGCGGAGGCACCACTCGGCGGCGACGGCGGAGTCACCTAGTGCAG”: the binding signal is 49900 fluorescence intensity (a.u.). For “GCATGCTCTCCGTGCCGTATGCGCTGTCGTAGGGCAGGTGCGGAGTCACCTAGTGCAG” the value was 3760 fluorescence intensity (a.u.); for “GATCATGAGCTCCACGGCGGCCAACGTGGCGGCGCCGACGCGGAGTCACCTAGTGCAG”, 8640 fluorescence intensity (a.u.).

With “TCTTGCCTTCTTGCCCTCCACACTGTCCACGTCTCTCCAACGGAGTCACCTAGTGCAG”, the binding signal is 4650 fluorescence intensity (a.u.).

Regarding “ACTATTTCTCCAGATAGTAGTAGTAACTCTTACGTCATGGCGGAGTCACCTAGTGCAG”, the binding signal is 4910 fluorescence intensity (a.u.). As for “CACGCAGTAGGGATCGAGGATGTCGTACGCGTACCTCTTCCGGAGTCACCTAGTGCAG”, the binding signal is 26100 fluorescence intensity (a.u.). For “AATTGGGATCAAAGCCTTCATGTTCATAGCAAATCAAGAGCGGAGTCACCTAGTGCAG” the value was 45900 fluorescence intensity (a.u.); for “TGATCAAAGGGTTTTACTAAAGGAGTTATGGTCTAATTTTCGGAGTCACCTAGTGCAG”, 64900 fluorescence intensity (a.u.).
